Test results from PubChem BioAssay (Tox21).
Inconclusive results are not listed. Calls of active or inactive are those of the source. Unless noted, calls follow the shape of the dose curve; as a rule, active = well fitted curve in the direction sought with a large enough effect in the repeat runs; inconclusive = weak or mixed curves; inactive = no such curve, though single readings can be large; an effect the other way counts as inactive or inconclusive.

Legend:
[1] = qHTS assay to identify small molecule antagonists of the estrogen related receptor (ERR) signaling pathway from Tox21 library - cell viability counter screen (AID 1224834); also: nearly all actives have a fitted effect of over 30% in size; also: potency is read from the fitted curve at half-maximal effect
Summary of the method: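 Compounds in DMSO were pinned onto ERR cells that had been incubated for 6 h, and the plates were held at 37 C for 17.5 h. CellTiter-Fluor reagent was then added and fluorescence was measured after 30 min.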

[2] = target: Luciferin 4-monooxygenase (Photinus pyralis) (UniProt P08659); assay: qHTS assay to identify small molecule inhibitors of firefly luciferase (AID 1224835); also: nearly all actives have a fitted effect of over 25% in size; also: potency is read from the fitted curve at half-maximal effect
Sequence of Luciferin 4-monooxygenase (Photinus pyralis) (P08659 whole entry, looked up): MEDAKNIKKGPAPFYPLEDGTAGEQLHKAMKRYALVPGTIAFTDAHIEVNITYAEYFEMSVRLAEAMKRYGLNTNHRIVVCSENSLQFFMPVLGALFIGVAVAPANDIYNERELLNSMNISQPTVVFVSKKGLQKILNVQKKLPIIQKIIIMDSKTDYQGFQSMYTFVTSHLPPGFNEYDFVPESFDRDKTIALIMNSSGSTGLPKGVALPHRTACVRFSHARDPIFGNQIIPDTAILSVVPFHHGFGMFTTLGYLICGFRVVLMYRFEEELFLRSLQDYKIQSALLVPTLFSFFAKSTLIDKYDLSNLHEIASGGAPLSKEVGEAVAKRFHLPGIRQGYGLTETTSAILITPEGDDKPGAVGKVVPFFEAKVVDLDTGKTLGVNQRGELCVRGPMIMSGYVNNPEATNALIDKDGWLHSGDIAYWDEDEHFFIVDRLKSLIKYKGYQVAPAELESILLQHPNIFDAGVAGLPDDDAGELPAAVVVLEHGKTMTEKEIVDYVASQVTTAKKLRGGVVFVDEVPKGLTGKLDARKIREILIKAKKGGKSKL
Summary of the method: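 Quantitative HTS format; KM concentrations of both substrates. Purified P. pyralis FLuc activity quantified from luminescence images.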

[3] = qHTS assay to identify small molecule agonists of the constitutive androstane receptor (CAR) signaling pathway - cell viability counter screen (AID 1224836); also: nearly all actives have a fitted effect of over 45% in size
Summary of the method: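 Compound titrations (15 concentrations) went onto HepG2-CYP2B6-hCAR cells 4 h after seeding, alongside PK11195 at a final 0.75 uM; a 23 h, 37 C/5% CO2 incubation preceded CellTiter-Fluor viability measurement.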

[4] = qHTS assay to identify small molecule antagonists of the constitutive androstane receptor (CAR) signaling pathway - cell viability counter screen (AID 1224837); also: nearly all actives have a fitted effect of over 45% in size; also: potency is read from the fitted curve at half-maximal effect
Summary of the method: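 Cells are seeded, rested 4 hr at 37 C/5% CO2, dosed with compound (15-point series) and 50 nM CITCO, incubated a further 23 hr, and then CellTiter-Fluor reagent is added before fluorescence is read. The line is HepG2 with stable hCAR and CYP2B6-2.2kb.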

[5] = qHTS assay to identify small molecule antagonists of the estrogen related receptor signaling pathway with the pleiotropic PPARgamma coactivator (PGC) from Tox21 10K library - cell viability counter screen (AID 1224840; active = well fitted cell-killing curve with a large enough effect in the repeat runs, not every such curve was filed as active; also: nearly all actives have a fitted effect of over 40% in size; also: potency is read from the fitted curve at half-maximal effect)
Summary of the method: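 Cell viability is measured by CellTiter-Fluor fluorescence in PGC/ERR cells that receive compounds after a 6-hour attachment period and are then incubated 17.5 hours at 37 C.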

[6] = target: Thyrotropin receptor (Homo sapiens) (UniProt P16473); assay: qHTS assay to identify small molecule agonists of the thyroid stimulating hormone receptor (TSHR) signaling pathway (AID 1224843; calls by dose curve; also: nearly all actives have a fitted effect of over 45% in size)
Sequence of Thyrotropin receptor (Homo sapiens) (P16473 whole entry, looked up): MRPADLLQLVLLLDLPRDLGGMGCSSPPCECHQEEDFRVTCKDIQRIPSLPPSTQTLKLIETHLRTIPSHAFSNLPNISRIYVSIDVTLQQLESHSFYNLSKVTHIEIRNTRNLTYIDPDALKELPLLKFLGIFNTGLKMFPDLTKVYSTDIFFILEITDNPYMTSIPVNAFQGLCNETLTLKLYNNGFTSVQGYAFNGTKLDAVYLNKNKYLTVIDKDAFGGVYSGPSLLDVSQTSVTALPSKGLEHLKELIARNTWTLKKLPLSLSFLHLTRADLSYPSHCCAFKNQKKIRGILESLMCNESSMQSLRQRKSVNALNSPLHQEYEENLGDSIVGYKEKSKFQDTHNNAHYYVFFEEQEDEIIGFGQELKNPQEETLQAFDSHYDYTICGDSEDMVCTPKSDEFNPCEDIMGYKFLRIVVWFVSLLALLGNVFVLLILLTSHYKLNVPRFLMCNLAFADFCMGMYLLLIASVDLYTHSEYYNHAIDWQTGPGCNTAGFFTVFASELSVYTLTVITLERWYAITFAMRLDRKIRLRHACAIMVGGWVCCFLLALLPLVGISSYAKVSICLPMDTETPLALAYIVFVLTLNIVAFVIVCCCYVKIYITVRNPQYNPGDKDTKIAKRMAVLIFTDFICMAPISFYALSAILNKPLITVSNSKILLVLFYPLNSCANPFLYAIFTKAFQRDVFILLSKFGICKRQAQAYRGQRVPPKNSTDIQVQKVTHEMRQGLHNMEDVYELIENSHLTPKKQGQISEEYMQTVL
Summary of the method: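 Compounds are titrated over 15 concentrations, in triplicate, onto TSHR-HEK293 cells seeded at 800/well. Plates sit 30 min at room temperature before cAMP-d2 and anti-cAMP cryptate are added; signal is read after a further hour.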

[7] = qHTS assay to identify small molecule agonists of the hypoxia (HIF-1) signaling pathway - cell viability counter screen (AID 1224844; calls by dose curve; also: nearly all actives have a fitted effect of over 50% in size; also: potency is read from the fitted curve at half-maximal effect)
Summary of the method: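 Viability counter screen: HRE-bla ME-180 cells plated 5 hrs before compound addition, treated 17 hrs at 37C and 5% CO2, then CellTiter-Glo added after the FRET reporter read; luminescence after 30 min.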

[8] = qHTS assay to identify small molecule agonists of H2AX (AID 1224845; active = well fitted activation curve with a large enough effect in the signal ratio in the repeat runs, not every such curve was filed as active; the % refers to the signal ratio; also: potency is read from the fitted curve at half-maximal effect)
Summary of the method: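 Wild-type CHO-K1 cells plated overnight, then exposed 3 hr at 37C to compounds at 15 concentrations (0.76% DMSO). Lysed, then HTRF anti-pH2AX(S139)-cryptate/anti-H2AX-d2 detection after 24 hr at room temperature; emissions 665 and 620 nm.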

[9] = qHTS assay to identify small molecule agonists of H2AX - cell viability counter screen (AID 1224847; calls by dose curve; also: nearly all actives have a fitted effect of over 30% in size; also: potency is read from the fitted curve at half-maximal effect; as to activity change, negative = cytotoxicity: top concentration of the series differs between compounds)
Summary of the method: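 Read-out: CellTiter-Glo luminescence, 30 min RT. Cells: wild-type CHO-K1, 1000/well, 10% FBS, plated overnight at 37C. Treatment: 15 concentrations, 3 hr, 37C, 0.76% DMSO.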

[10] = qHTS RealTime-Glo MT Cell Viability Assay in HepG2 cells - 24 hour (AID 1224867); also: nearly all actives have a fitted effect of over 50% in size
Summary of the method: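 qHTS, HepG2, 600 cells/well, RealTime-Glo (NanoLuc + prosubstrate) added with cells; 5 h preincubation; DMSO compound addition; 37 C; luminescence at 0/8/16/24/32/40 h.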

[11] = qHTS RealTime-Glo MT Cell Viability Assay in HEK293 cells - 32 hour (AID 1224868); also: nearly all actives have a fitted effect of over 50% in size; also: potency is read from the fitted curve at half-maximal effect; as to activity change, negative = cytotoxic: top concentration of the series differs between compounds
Summary of the method: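 Assay medium contained NanoLuc luciferase plus cell-permeant prosubstrate, added with HEK293 cells at 600 cells/well. After 5 h at 37 C/5% CO2 compounds were added; plates stayed at 37 C for 40 h with serial luminescence reads.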

[12] = A CellTox Green Cytotoxicity Assay to monitor cytotoxicity in HEK293 cells - 0 hour (AID 1224869); also: nearly all actives have a fitted effect of over 50% in size
Summary of the method: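 Dead-cell fluorescence measured kinetically: asymmetric cyanine dye, HEK293, 600 cells/well, 5 h settle, 23 nL cpd/DMSO, 37 C, reads 0–40 h every 8 h.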

[13] = qHTS RealTime-Glo MT Cell Viability Assay in HepG2 cells - 40 hour (AID 1224870); also: nearly all actives have a fitted effect of over 50% in size
Summary of the method: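 HepG2 cells mixed with RealTime-Glo MT reagents (NanoLuc plus cell-permeant prosubstrate) were seeded at 600 cells/well, incubated 5 h at 37 C/5% CO2, then pinned with compounds in DMSO; nonlytic luminescence tracked viability during 40 h treatment.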

[14] = target: Nuclear receptor subfamily 1 group I member 3 (Homo sapiens) (UniProt Q14994); assay: qHTS assay to identify small molecule antagonists of the constitutive androstane receptor (CAR) signaling pathway (AID 1224838);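 also: HepG2 cells stably expressing hCAR with CYP2B6 luciferase reporter stimulated by CITCO; nearly all actives have a fitted effect of over 40% in size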
Sequence of Nuclear receptor subfamily 1 group I member 3 (Homo sapiens) (Q14994 whole entry, looked up): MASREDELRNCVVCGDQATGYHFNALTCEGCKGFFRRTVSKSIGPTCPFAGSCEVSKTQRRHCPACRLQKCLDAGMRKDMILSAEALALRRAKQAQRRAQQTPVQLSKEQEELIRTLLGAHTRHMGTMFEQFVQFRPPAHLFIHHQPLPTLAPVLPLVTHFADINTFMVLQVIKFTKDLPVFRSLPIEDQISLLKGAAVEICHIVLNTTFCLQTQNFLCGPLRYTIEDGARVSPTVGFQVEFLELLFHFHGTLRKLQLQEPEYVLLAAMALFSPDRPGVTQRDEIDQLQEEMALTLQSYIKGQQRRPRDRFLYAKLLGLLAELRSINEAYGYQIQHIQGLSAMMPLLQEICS
Summary of the method: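 Luminescence from a CYP2B6-2.2kb promoter reporter in hCAR-expressing HepG2 cells reflects CAR signaling. Cells received compounds at 15 concentrations and 50 nM CITCO (final), then incubated 24 h at 37 C/5% CO2.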

[15] = target: Nuclear receptor subfamily 1 group I member 3 (Homo sapiens) (UniProt Q14994); assay: qHTS assay to identify small molecule agonists of the constitutive androstane receptor (CAR) signaling pathway (AID 1224839);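 also: HepG2 cells stably carrying human CAR and a CYP2B6 luciferase reporter; nearly all actives have a fitted effect of over 15% in size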
Summary of the method: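 In this screen, CAR-driven CYP2B6 promoter activity is measured by luminescence in HepG2-CYP2B6-hCAR cells after 24 h with test compounds and 0.75 uM PK11195 (final concentration).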

[16] = qHTS assay to identify small molecule antagonists of the estrogen related receptor signaling pathway with the pleiotropic PPARgamma coactivator (PGC) from Tox21 10K library (AID 1224841; call rule not given here; also: potency is read from the fitted curve at half-maximal effect)
Summary of the method: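 Cells stably carrying the PGC/ERR reporter, seeded at 2,000 per well, received pin-transferred compounds 6 h post-plating. Exposure lasted 18 h at 37 C. Signal: One-Glo luminescence.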

[17] = qHTS assay to identify small molecule agonists of the estrogen related receptor (ERR) signaling pathway from Tox21 library (AID 1224849; calls by dose curve; also: nearly all actives have a fitted effect of over 15% in size); conditions: ERR reporter cell line, ONE-Glo luciferase, 18 h; at 92.4 µM (top of the series) unless noted
Summary of the method: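 Quantitative HTS in agonist format: NTP ERR cell line, compounds transferred in DMSO after 6 h plating, 18 h incubation at 37 C, ONE-Glo luminescence endpoint.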

[18] = qHTS assay to identify small molecule agonists of the estrogen related receptor signaling pathway with the pleiotropic PPARgamma coactivator (PGC) from Tox21 10K library (AID 1224842); also: nearly all actives have a fitted effect of over 15% in size
Summary of the method: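 PGC/ERR reporter cells (NTP line) were seeded 2,000 per well, rested 6 h at 37 C/5% CO2, then pin-dosed with compounds in DMSO for 18 h at 37 C; luciferase read by One-Glo luminescence after 30 min at room temperature.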

[19] = qHTS assay to identify small molecule agonists of the hypoxia (HIF-1) signaling pathway (AID 1224846; active = well fitted activation curve with a large enough effect in the signal ratio in the repeat runs, not every such curve was filed as active; the % refers to the signal ratio)
Summary of the method: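 Agonist mode reporter screen. ME-180 cells stably expressing bla under HRE control received test compounds in DMSO for 17 hrs (37C, 5% CO2), and beta-lactamase activity was then detected with the CCF4-AM FRET substrate.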

[20] = qHTS assay to identify small molecule antagonists of the estrogen related receptor (ERR) signaling pathway from Tox21 library (AID 1224848); also: nearly all actives have a fitted effect of over 50% in size; also: potency is read from the fitted curve at half-maximal effect
Summary of the method: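 First, 2,000 ERR cells per well were plated and held 6 h at 37 C/5% CO2. Next, compounds in DMSO were pinned in and left 18 h at 37 C. Finally, ONE-Glo was added and luminescence read after 30 min at room temperature.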
% is scaled to controls: 0 for no effect and ±100 for the full control effect.

C[C@]12CCC(=O)C=C1CC[C@@H]1[C@@H]2[C@@H](O)C[C@@]2(C)[C@H]1CC[C@]2(O)C(=O)COC(=O)CCC(=O)O
inactive: Potency [1] | Potency [2] | Potency [3] | Potency [4] | Potency [5] | Potency [6] | Potency [7] | Potency [8] | Potency [9] | Potency [10] | Potency [11] | Potency [12] | Potency [13]

CCCCCCCCCOC(=O)c1ccc(O)cc1
inactive: Potency [3] | Potency [14] | Potency [15] | Potency [16] | activity change, positive = activation [17] -33.4% | Potency [12] | Potency [13]
active: Potency [1] 53.7 µM | Potency [2] 70 µM | Potency [7] 54.2 µM | Potency [9] 99.3 µM | Potency [11] 38.3 µM

O=Cc1cc(O)ccc1Br
active: Potency [2] 57.2 µM
inactive: Potency [1] | Potency [3] | Potency [4] | Potency [5] | Potency [8] | Potency [10] | Potency [13]

Oc1cccc2cc3cccc(O)c3c(O)c12
inactive: Potency [1] | Potency [3] | Potency [4] | Potency [6] | Potency [8] | Potency [9] | Potency [10] | Potency [11] | Potency [12] | Potency [13]
active: Potency [2] 71.3 µM

O=C(OC[C@H]1O[C@@H](OC(=O)c2cc(O)c(O)c(OC(=O)c3cc(O)c(O)c(O)c3)c2)[C@H](OC(=O)c2cc(O)c(O)c(OC(=O)c3cc(O)c(O)c(O)c3)c2)[C@@H](OC(=O)c2cc(O)c(O)c(OC(=O)c3cc(O)c(O)c(O)c3)c2)[C@@H]1OC(=O)c1cc(O)c(O)c(OC(=O)c2cc(O)c(O)c(O)c2)c1)c1cc(O)c(O)c(OC(=O)c2cc(O)c(O)c(O)c2)c1
active: Potency [1] 16.5 µM
inactive: activity change, negative = inhibition [2] -18.6% [at 23.6 µM] | viability change, negative = cytotoxic [3] -11.1% [at 19 µM] | activity, negative = inhibition [14] -0.544% [at 19 µM] | activation [15] -3.23% [at 19 µM] | activity, negative = inhibition [16] -8.46% [at 19 µM] | activation [18] -3.36% [at 19 µM] | activity change, negative = cytotoxicity [7] -0.825% [at 15.8 µM] | Potency [9] | activity change, positive = activation [17] -16% [at 19 µM] | activity change, negative = cytotoxic [11] -17.3% [at 15.8 µM] | cytotoxicity [12] -16.9% [at 15.8 µM]

Cc1cc(C2CCCCC2)n(O)c(=O)c1
active: Potency [1] 9.44 µM | Potency [4] 29.8 µM | Potency [5] 26.6 µM | Potency [8] 9.82 µM | Potency [11] 1.69 µM
inactive: Potency [2] | Potency [6] | Potency [9] | Potency [12] | Potency [13]

CCCCCCCCCCC=O
inactive: Potency [1] | Potency [2] | Potency [3] | Potency [4] | Potency [16] | Potency [18] | Potency [6] | Potency [7] | Potency [8] | Potency [19] | Potency [9] | Potency [20] | activity change, positive = activation [17] 0.203% | Potency [10] | Potency [11] | Potency [12] | Potency [13]

C[C@@H]1C[C@H]2[C@@H]3CCC4=CC(=O)C=C[C@]4(C)[C@@]3(Cl)[C@@H](O)C[C@]2(C)[C@@]1(OC(=O)c1ccco1)C(=O)CCl
inactive: Potency [2] | Potency [3] | Potency [4] | Potency [18] | Potency [6] | Potency [8] | Potency [9] | activity change, positive = activation [17] -51.1% [at 42.5 µM] | Potency [11] | Potency [12]
active: Potency [1] 23.7 µM | Potency [16] 23.7 µM | Potency [20] 13.3 µM
